Results filed as inconclusive are left out. Where a call stands in place of a potency, no number is given. The source made the active and inactive calls. Calls come from the whole dose curve; as a rule, active = well fitted curve in the direction sought with a large enough effect; inconclusive = small, poorly fitted or top-dose-only effect, or another doubt; inactive = no such curve, though single readings can be large; an effect the other way counts as inactive or inconclusive.
What was measured:
[1] = molecular target: Cytochrome P450 3A4 (Homo sapiens) (UniProt P08684); assay: qHTS Assay for Inhibitors and Substrates of Cytochrome P450 3A4 (AID 884); note: series mostly up to about 57 µM; nearly all actives have a fitted effect of over 50% in size
Summary of the method: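 Luminescent readout of luciferin produced by CYP3A4 (20 nM) dealkylation of Luciferin-PPXE, 25 uM (its KM). NADPH-driven reaction ran 60 min at RT after 10 min compound preincubation; data scaled to 57 uM ketoconazole as 100% inhibition.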

[2] = Confirmation and Secondary Assay for Modulators of Hemoglobin Beta Chain Splicing at IVS2 654 locus (AID 910);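 note: HeLa cells stably carrying EGFP split by mutant beta-globin IVS2-654 intron; per-well total GFP intensity by laser scanning cytometry after 2-day treatment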
Summary of the method: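 Readout: per-well total peak green fluorescence (488 nm ex, 500–520 nm em) from objects 5–250 µm, reflecting correct splicing of an EGFP-654 reporter. Compounds were applied for 2 days at 37 °C to overnight-plated HeLa EGFP-654 cells; controls were DMSO and 500 nM IVS2-654 PNA.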

[3] = Confirmation and Secondary Assay for Modulators of Hemoglobin Beta Chain Splicing at IVS2 705 locus (AID 930);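 note: HeLa cells stably expressing the EGFP-705 splicing reporter; GFP fluorescence per well restored by corrected splicing of the IVS2-705 intron in EGFP; series mostly up to about 46 µM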
Summary of the method: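 Splice-correction reporter: EGFP cDNA split by beta-globin intron 2 bearing the 705 mutation, stably in HeLa. Compound incubation 2 days, 37C; fluorescent objects 5-250 µm summed per well.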

[4] = molecular target: Ubiquitin carboxyl-terminal hydrolase 1 (Homo sapiens) (UniProt O94782); assay: Inhibitors of USP1/UAF1: Pilot qHTS (AID 504865); note: nearly all actives have a fitted effect of over 35% in size; note: potency is the fitted concentration of half-maximal effect
Summary of the method: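 1nM USP1/UAF1 + cpd, 15 min RT; start w/ Ub-Rho 150nM final; kinetic FL 480/540 nm, 6 reads q60 s. Buffer 50mM HEPES pH 7.8, 0.5mM EDTA, 1mM TCEP, 0.01% Tween-20, 0.1 mg/ml BSA.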

[5] = molecular target: Cytochrome P450 3A4 (Homo sapiens) (UniProt P08684); assay: qHTS Assay for Activators of Cytochrome P450 3A4 (AID 885); note: nearly all actives have a fitted effect of over 65% in size
Summary of the method: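 Using 20nM recombinant human CYP3A4 in potassium phosphate (200mM), substrate Luciferin-PPXE at 25uM, luminescent luciferin detection followed a 60-min RT NADPH reaction; data scaled to 57 uM ketoconazole.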

Sequence of Ubiquitin carboxyl-terminal hydrolase 1 (Homo sapiens) (O94782 whole entry, looked up): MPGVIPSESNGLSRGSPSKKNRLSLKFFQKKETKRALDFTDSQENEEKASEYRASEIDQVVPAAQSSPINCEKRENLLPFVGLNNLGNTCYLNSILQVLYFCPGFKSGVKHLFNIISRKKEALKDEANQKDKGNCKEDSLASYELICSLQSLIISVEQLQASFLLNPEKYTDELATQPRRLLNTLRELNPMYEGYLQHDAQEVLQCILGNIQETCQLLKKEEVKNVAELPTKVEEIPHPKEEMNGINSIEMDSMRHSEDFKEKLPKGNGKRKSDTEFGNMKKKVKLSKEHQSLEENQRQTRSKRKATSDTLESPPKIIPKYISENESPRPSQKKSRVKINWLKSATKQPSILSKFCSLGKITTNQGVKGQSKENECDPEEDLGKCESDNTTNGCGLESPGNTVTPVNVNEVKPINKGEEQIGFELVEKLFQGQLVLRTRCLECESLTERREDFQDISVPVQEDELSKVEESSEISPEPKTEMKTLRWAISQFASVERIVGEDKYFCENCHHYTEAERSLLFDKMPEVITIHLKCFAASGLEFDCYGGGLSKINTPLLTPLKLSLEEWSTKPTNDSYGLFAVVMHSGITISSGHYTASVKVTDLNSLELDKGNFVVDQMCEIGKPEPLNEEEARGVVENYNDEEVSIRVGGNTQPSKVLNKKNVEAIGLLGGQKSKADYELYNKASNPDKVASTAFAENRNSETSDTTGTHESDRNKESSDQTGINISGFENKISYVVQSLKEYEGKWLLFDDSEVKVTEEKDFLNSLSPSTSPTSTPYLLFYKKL
Sequence of Cytochrome P450 3A4 (Homo sapiens) (P08684 whole entry, looked up): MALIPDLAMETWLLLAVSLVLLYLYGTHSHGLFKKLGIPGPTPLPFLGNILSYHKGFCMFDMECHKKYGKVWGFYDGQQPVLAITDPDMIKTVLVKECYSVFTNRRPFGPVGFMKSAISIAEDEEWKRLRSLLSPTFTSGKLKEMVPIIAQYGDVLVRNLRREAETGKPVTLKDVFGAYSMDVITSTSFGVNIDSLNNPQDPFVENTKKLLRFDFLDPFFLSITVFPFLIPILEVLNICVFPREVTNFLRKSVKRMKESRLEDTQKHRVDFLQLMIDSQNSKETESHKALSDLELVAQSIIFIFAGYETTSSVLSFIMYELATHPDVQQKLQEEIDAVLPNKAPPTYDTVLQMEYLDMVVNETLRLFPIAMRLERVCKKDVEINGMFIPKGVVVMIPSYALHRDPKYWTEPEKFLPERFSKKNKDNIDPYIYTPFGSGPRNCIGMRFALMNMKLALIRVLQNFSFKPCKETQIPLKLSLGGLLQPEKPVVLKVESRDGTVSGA

Row | Structure (SMILES) | Potency [1] | outcome [2] | outcome [3] | Potency [4] | Potency [5]
1 | CC1/C=C/C=C/C=C/C=C/C=C/C=C/C=C/C(OC2OC(C)C(O)C(N)C2O)CC2O[C@@](O)(CC(O)CC(O)C(O)CCC(O)CC(O)CC(=O)OC(C)[C@H](C)C1O)CC(O)C2C(=O)O (some centres not stated) | inactive | inactive | inactive | 56.2 µM (active) | 
2 | COc1ccc(-c2cc(=O)c3cc(OC)ccc3o2)cc1 |  | inactive | inactive | inactive | inactive
3 | COc1ccc(C2COc3c(ccc(O)c3OC)C2)c(OC)c1O (configuration not stated) |  | inactive | inactive | inactive | inactive
4 | CC1CC[C@@]23CCC4(C)[C@@]5(C)CCC6C(C)(C)C(=O)CC[C@@]6(C)C5C=C[C@@]4(OC2=O)C3C1C (some centres not stated) | inactive | inactive | inactive | inactive | 
5 | NC(N)=N/N=C\c1c(Cl)cccc1Cl | inactive | inactive | inactive | inactive | 
6 | CCC1OC(=O)C(C)[C@@H](O[C@H]2C[C@@](C)(OC)C(O)C(C)O2)C(C)[C@@H](O[C@@H]2OC(C)CC(N(C)C)C2O)[C@@](C)(O)CC(C)C2NC(COCCOC)O[C@H](C2C)[C@@]1(C)O (some centres not stated) | inactive | inactive | inactive | inactive | 
7 | CC1CCC2C(C)(C)C3CC12CC[C@]3(C)O (some centres not stated) | inactive | inactive | inactive | inactive | 
8 | Nc1ncnc2c1nc(Br)n2C1OC(CO)C(O)C1O (configuration not stated) | inactive | inactive | inactive | inactive | 
9 | Cc1onc(-c2c(Cl)cccc2Cl)c1C(=O)NC1C(=O)N2C1SC(C)(C)C2C(=O)O (configuration not stated) | inactive | inactive | inactive | inactive | 
10 | CC(=O)OCC(=O)[C@@]1(O)CCC2C3CCC4=CC(=O)CC[C@]4(C)C3C(=O)C[C@]21C (some centres not stated) | inactive | inactive | inactive | inactive | 
11 | O[N+]1=CC=CCC1=S.On1ccccc1=S.[Zn] | inactive | inactive | inactive | inactive | 
12 | COc1ccc(-c2c(O)c3c(OC)c4c(cc3oc2=O)OC(C)(C)CC4)cc1 |  | inactive | inactive | inactive | inactive
13 | CC(CCC(=O)O)C1CCC2C3C(=O)CC4CC(=O)CC[C@@]4(C)C3CC(=O)[C@]12C (some centres not stated) | inactive | inactive | inactive | inactive | 
14 | CS(C)(=O)=O |  | inactive | inactive | inactive | inactive
15 | CC(=O)OC1CC[C@@]2(C)C3CC[C@@]4(C)C(CC5O[C@@]6(CCC(C)CO6)C(C)C54)C3CC[C@@H]2C1 (some centres not stated) | inactive | inactive | inactive | inactive | 
16 | COC(=O)c1c(C)cc(O)cc1O |  | inactive | inactive | inactive | inactive
17 | CSCCC(N)C(=O)NC(CC(C)C)C(=O)NC(Cc1ccccc1)C(=O)O (configuration not stated) | inactive | inactive | inactive | inactive | 
18 | Nc1nc2c(ncn2C2CC(O)C(CO)O2)c(=O)[nH]1 (configuration not stated) | inactive | inactive | inactive | inactive | 

— PubChem BioAssay (NCATS)
